Test [1] can be described thus: Quantitative high throughput screen for delayed death inhibitors of the malarial parasite plastid, 48 hour incubation (AID 488752). Note: % is set by controls: 0 for no effect and ±100 for the full control effect; nearly all actives have a fitted effect of over 65% in size. The procedure, abridged: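 First, compound was pinned into RPMI 1640 medium containing 0.5% Albumax. Next, reporter-parasite-infected erythrocytes were added to 2% hematocrit and 0.1% parasitemia. After 48 h at 37 C under 5% CO2, luciferase detection reagent was added and luminescence read.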

The target of test [2] is Thioredoxin reductase 1, cytoplasmic (Rattus norvegicus) (UniProt O89049). In words: qHTS Assay for Substrates of Mammalian Selenoprotein Thioredoxin Reductase 1 (TrxR1) (AID 488772).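 Note: series mostly up to about 57 µM; 0% is about no effect; a drop in NADPH fluorescence below the no-compound background marks a TrxR1 substrate.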 In short, it runs like this: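 In this dual-purpose format, potential substrates are identified from the first fluorescence read after selenite addition, not from the 8-minute delta. Rat enzyme is preincubated with NADPH and then with compound at ~22 deg C.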
Sequence of Thioredoxin reductase 1, cytoplasmic (Rattus norvegicus) (O89049 whole entry, looked up): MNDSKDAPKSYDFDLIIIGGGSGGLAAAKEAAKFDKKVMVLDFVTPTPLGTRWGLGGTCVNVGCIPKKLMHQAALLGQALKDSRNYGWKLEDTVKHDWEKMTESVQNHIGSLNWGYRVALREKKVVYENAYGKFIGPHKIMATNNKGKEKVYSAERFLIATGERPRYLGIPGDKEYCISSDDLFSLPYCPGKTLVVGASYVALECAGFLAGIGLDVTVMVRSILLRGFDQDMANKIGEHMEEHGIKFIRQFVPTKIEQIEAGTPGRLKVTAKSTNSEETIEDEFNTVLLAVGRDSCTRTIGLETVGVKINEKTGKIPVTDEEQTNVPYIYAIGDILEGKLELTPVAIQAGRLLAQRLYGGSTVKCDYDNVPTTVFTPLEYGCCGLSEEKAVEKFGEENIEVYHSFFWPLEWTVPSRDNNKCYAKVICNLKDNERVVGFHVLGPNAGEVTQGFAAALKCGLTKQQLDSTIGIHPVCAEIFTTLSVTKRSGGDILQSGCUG
A general note: Quantitative high-throughput screening tests each substance at several concentrations.

Test [3] has the same target. The experiment in a line: qHTS Assay for Inhibitors of Mammalian Selenoprotein Thioredoxin Reductase 1 (TrxR1) (AID 488773).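 Note: drop in NADPH fluorescence over an 8 min run after selenite addition; series mostly up to about 57 µM; % is set by controls: 0 for no effect and ±100 for the full control effect; nearly all actives have a fitted effect of over 40% in size.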 To be noted: Potency: inhibition. The procedure, abridged: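 Inhibition is scored from the loss of NADPH fluorescence between first and last reads of an 8-min kinetic run. Selenite (400 uM) was the substrate, added after 15 min compound preincubation at room temperature.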

The target of test [4] is Flap endonuclease 1 (Homo sapiens) (UniProt P39748). The experiment in a line: qHTS Validation Assay for the Inhibitors of Human Flap endonuclease 1 (FEN1) (AID 488816). Note: % is set by controls: 0 for no effect and ±100 for the full control effect. The procedure, abridged: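 Steps: add FEN1 (10 nM reagent) or buffer only; pin compounds; hold 15 min at room temperature; start with substrate, 50 nM final; read at 0 and 15 min; correct, normalize and fit a four-parameter Hill curve.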
Sequence of Flap endonuclease 1 (Homo sapiens) (P39748 whole entry, looked up): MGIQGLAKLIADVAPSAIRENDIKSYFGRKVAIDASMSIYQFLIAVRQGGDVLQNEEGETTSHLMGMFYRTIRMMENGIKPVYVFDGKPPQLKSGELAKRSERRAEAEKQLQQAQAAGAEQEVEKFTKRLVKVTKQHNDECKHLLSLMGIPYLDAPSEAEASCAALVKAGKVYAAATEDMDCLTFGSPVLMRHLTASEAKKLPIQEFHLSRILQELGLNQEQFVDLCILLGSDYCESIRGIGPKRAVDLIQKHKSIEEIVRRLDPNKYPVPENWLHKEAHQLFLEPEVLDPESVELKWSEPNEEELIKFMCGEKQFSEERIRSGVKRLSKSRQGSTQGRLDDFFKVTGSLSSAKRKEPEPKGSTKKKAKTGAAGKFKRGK

The target of test [5] is M-phase phosphoprotein 8 (Homo sapiens) (UniProt Q99549). In words: qHTS Validation Assay for Inhibitors for MPP8 Chromodomain Interactions with Methylated Histone Tails (AID 488949).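 Note: AlphaScreen signal from MPP8 chromodomain bound to biotinylated H3K9me3 peptide; top concentration of the series differs between compounds; % is set by controls: 0 for no effect and ±100 for the full control effect; nearly all actives have a fitted effect of over 55% in size.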 In short, it runs like this: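 AlphaScreen read-out: streptavidin donor and nickel chelate acceptor beads (final 10 ug/mL), 30 min in the dark at RT. Complex of 50 nM MPP8 and 50 nM b-H3(1-18)K9me3 peptide had been exposed to compounds for 30 min beforehand.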
Sequence of M-phase phosphoprotein 8 (Homo sapiens) (Q99549 whole entry, looked up): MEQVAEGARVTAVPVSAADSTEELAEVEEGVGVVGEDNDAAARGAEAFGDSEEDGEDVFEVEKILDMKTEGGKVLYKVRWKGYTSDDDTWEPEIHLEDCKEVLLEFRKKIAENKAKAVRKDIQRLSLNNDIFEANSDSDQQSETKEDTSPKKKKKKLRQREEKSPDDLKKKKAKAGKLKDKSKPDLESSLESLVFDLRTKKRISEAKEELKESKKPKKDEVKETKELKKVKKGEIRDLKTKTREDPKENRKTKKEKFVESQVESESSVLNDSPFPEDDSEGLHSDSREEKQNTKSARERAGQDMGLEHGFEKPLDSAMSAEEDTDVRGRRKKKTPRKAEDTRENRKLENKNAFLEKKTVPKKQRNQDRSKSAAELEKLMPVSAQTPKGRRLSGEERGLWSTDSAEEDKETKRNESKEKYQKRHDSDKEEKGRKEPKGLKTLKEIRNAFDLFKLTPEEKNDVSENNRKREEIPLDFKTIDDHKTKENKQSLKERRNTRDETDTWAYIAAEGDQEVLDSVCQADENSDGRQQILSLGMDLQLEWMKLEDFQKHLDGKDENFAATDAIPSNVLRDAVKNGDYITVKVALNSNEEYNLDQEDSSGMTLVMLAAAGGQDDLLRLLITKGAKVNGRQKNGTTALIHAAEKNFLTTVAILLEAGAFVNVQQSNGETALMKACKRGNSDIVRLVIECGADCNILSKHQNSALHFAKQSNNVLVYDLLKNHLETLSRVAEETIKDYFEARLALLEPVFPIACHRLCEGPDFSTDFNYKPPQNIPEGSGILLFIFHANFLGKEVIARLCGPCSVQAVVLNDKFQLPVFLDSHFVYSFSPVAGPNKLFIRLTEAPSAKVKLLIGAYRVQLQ

Test [6] has as its target Methanococcus maripaludis chaperonin (MmCpn) (UniProt Q6LX38). In words: High-Throughput Screening for Modulators of Cytosolic Chaperonin Activity: MmCpn Primary Screen (AID 488978). Note: 0% is about no effect. In short, it runs like this: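 ADP formation read by HTRF Transcreener, 665/590 nm emission after 320 nm excitation. Enzyme: archaeal chaperonin at 50 nM final; substrate ATP 30 uM final; 10 min, 37C, after 5 min compound preincubation at RT.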

Test [7] addresses Transient receptor potential cation channel subfamily V member 1 (Homo sapiens) (UniProt Q8NER1). In words: HTS Assay for Compounds that Act as Enhancers of the Vanilloid Receptor 1 (AID 488979). Note: 0% is about no effect. In short, it runs like this: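 TRPV1-expressing cells loaded with Fluo-8 calcium dye; compounds added and calcium influx read kinetically for 3 min (agonist phase), then capsaicin at EC20 added and read 2 min more for enhancement. Fluorescence ex 480/em 520 nm.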

In test [8] the target is Thyrotropin receptor (Homo sapiens) (UniProt P16473). The experiment in a line: qHTS Assay for Antagonists of the Thyroid Stimulating Hormone Receptor (AID 488980). Note: series mostly up to about 58 µM; 0% is about no effect. The procedure, abridged: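 TSHR-HEK293 cells; 70 uM RO 20-1724 PDE inhibitor; compound + EC80 TSH (4 nM final); anti-cAMP cryptate antibody/cAMP-d2 in lysis buffer, 30 min RT; HTRF 665/620 nm read.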
In test [9] the target is D(1A) dopamine receptor (Homo sapiens) (UniProt P21728). In words: HTS Assay for Allosteric Agonists of the Human D1 Dopamine Receptor: Primary Screen for Agonists (AID 488981). Note: 0% is about no effect. The procedure, abridged:
(§1)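 Tetracycline-induced HEK293 T-REx cells force-coupled to calcium signalling were incubated overnight at 30 C and dye-loaded at room temperature. Calcium flux over 180 s after compound addition flagged agonists; a further 180 s read after EC20 dopamine flagged potentiators.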

Test [10] has the same target. In words: HTS Assay for Allosteric Agonists of the Human D1 Dopamine Receptor: Primary Screen for Potentiators (AID 488982). Note: 0% is about no effect. In short, it runs like this:
as §1

The target is the same in test [11]. In words: HTS Assay for Allosteric Agonists of the Human D1 Dopamine Receptor: Primary Screen for Antagonists (AID 488983).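 Note: calcium flux response to an EC80 dopamine challenge measured with no-wash dye; % is set by controls: 0 for no effect and ±100 for the full control effect; nearly all actives have a fitted effect of over 65% in size.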 The procedure, abridged:
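Kinetic fluorescence at 1 cycle/sec tracked intracellular calcium in force-coupled, tetracycline-inducible HEK293 T-REx D1 cells. Loss of response to an EC80 dopamine dose, given 180 s after compound, marked antagonists.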

Test [12] can be described thus: Validation screen for small molecules that induce genotoxicity in human embryonic kidney (HEK293T) cells expressing luciferase-tagged ELG1 (AID 493106). Note: 0% is about no effect. In short, it runs like this:
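Cells were dispensed at 2,000 per well, then 23 nL compound or DMSO was pinned in. After 16 hr at 37 °C and 5% CO2, ONE-Glo reagent was added. Luciferase activity was measured following 30 min at room temperature.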

Test [13] concerns the target ATPase family AAA domain-containing protein 5 (Homo sapiens) (UniProt Q96QE3). In words: Validation screen for small molecules that inhibit ELG1-dependent DNA repair in human embryonic kidney (HEK293T) cells expressing luciferase-tagged ELG1 (AID 493107).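 Note: cells co-treated with the DNA-damaging agent 5-fluorouridine alongside compound; series mostly up to about 46 µM; % is set by controls: 0 for no effect and ±100 for the full control effect; inhibitors lower the ELG1-luciferase luminescence signal; nearly all actives have a fitted effect of over 70% in size.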 In short, it runs like this: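 Cells are dispensed in 1536-well format, then 5-fluorouridine and compound are pinned in. After a 16 hr incubation at 37 °C and 5% CO2, ONE-Glo is added and luciferase measured on a CCD imager.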

Test [14] deals with Thyrotropin-releasing hormone receptor (Homo sapiens) (UniProt P34981). In words: qHTS for Small Molecule Agonists and Allosteric Enhancers of Human TRH Receptor: Validation Screen for Agonists (AID 493127;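 active = calcium activation more than 3 SD above the typical response in the agonist read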;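 note: intracellular calcium rise by fluo-8 fluorescence before TRH EC20 addition; 0% is about no effect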). Conditions: TRH receptor agonist cell assay; at 2 µM; stronger effect = higher value. The procedure, abridged: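 Compounds are added by online pintool to dye-loaded TRHR cells while fluorescence is recorded every second. A rise in calcium signal during the agonist read marks activation; a later 10 nM TRH addition (EC20) serves the separate enhancer mode.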
Sequence of Thyrotropin-releasing hormone receptor (Homo sapiens) (P34981 whole entry, looked up): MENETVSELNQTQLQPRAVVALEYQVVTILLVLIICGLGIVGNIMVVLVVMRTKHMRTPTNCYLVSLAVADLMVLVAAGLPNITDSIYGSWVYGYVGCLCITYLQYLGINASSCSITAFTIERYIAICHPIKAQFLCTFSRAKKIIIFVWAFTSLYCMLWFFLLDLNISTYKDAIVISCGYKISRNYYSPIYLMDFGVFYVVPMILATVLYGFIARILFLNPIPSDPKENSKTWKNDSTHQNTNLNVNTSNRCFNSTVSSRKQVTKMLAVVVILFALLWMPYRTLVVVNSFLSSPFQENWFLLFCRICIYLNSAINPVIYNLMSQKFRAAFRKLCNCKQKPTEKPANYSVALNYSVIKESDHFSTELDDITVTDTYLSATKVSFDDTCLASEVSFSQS

A short description of test [15]: Nrf2 qHTS screen for inhibitors: Validation (AID 493153; active = well fitted inhibition curve with a large enough effect in the main read-out, with a control signal flat, not every such curve was filed as active). Conditions: Potency: luciferase luminescence; viability change: measured here: cytotoxicity max response. In short, it runs like this: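 A549 ARE_Fluc, 5% FBS OPTI-MEM; cpd titration, 18-24 h, 37°C/5% CO2. Read 1: CellTiter-Fluor (Ex 405/Em 525), cytotox. Read 2: luciferase lum, Nrf2 activity.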
Test [16] is described as follows: qHTS for Inhibitors of Cell Surface uPA Generation: Validation Assay (AID 493164).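 Note: RAW 264.7 macrophage cells exposed to compound for 18 h; 0% is about no effect.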 The procedure, abridged:
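ATP-Lite luminescence read-out: ATP remains high when uPA activity-dependent LF translocation into the cytoplasm is blocked. RAW 264.7 cells, 18 h compound exposure at 37 C; 7-point titration, 2.45 nM to 38.3 uM final.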

Test [17] has as its target Chromobox protein homolog 1 (Homo sapiens) (UniProt P83916). In words: qHTS Validation Assay for Inhibitors of HP1-beta Chromodomain Interactions with Methylated Histone Tails (AID 488953).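 Note: loss of AlphaScreen luminescence from HP1-beta binding biotinylated H3K9me3 peptide; series mostly up to about 110 µM; % is set by controls: 0 for no effect and ±100 for the full control effect; nearly all actives have a fitted effect of over 50% in size.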 The procedure, abridged:
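Disruption of preformed HP1-beta:H3K9me3 peptide complexes (both 50 nM, PBS pH 7.4 with 0.01% Tween-20) is measured by AlphaScreen after 30 min compound exposure at room temperature, using streptavidin donor and nickel chelate acceptor beads at 10 ug/mL final.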

Test [18] addresses ATP-dependent 6-phosphofructokinase (Trypanosoma brucei brucei) (UniProt O15648). In words: qHTS Assay to Find Inhibitors of T. brucei phosphofructokinase: hit validation (AID 492961).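 Note: luminescence reports ADP formed as PFK phosphorylates fructose-6-phosphate with ATP; series mostly up to about 51 µM; % is set by controls: 0 for no effect and ±100 for the full control effect.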 The procedure, abridged:
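Percent activity derived from corrected luminescence, normalized between 0x and 1x enzyme controls, then fitted to concentration-response curves. Conditions: 1.25 nM PFK, 0.1 mM ATP, 0.5 mM F6P, 45 min RT.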

The nature of test [19]: Quantitative high throughput screen for delayed death inhibitors of the malarial parasite plastid, 96 hour incubation (AID 488745).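 Note: luciferase-expressing P. falciparum in erythrocytes at 2% hematocrit and 0.1% parasitemia; series mostly up to about 29 µM; % is set by controls: 0 for no effect and ±100 for the full control effect; nearly all actives have a fitted effect of over 70% in size.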 The procedure, abridged: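 Readout is firefly luciferase luminescence from an integrated reporter in P. falciparum; lower signal marks inhibited growth. Cultures at 2% hematocrit and 0.1% parasitemia were treated with compound across two generations (96 h, 37 C, 5% CO2).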

Results filed as inconclusive are left out. Calls of active or inactive are those of the source. Unless noted, calls come from the whole dose curve; as a rule, active = well fitted curve in the direction sought with a large enough effect; inconclusive = small, poorly fitted or top-dose-only effect, or another doubt; inactive = no such curve, though single readings can be large; an effect the other way counts as inactive or inconclusive.

Sequence of D(1A) dopamine receptor (Homo sapiens) (P21728 whole entry, looked up): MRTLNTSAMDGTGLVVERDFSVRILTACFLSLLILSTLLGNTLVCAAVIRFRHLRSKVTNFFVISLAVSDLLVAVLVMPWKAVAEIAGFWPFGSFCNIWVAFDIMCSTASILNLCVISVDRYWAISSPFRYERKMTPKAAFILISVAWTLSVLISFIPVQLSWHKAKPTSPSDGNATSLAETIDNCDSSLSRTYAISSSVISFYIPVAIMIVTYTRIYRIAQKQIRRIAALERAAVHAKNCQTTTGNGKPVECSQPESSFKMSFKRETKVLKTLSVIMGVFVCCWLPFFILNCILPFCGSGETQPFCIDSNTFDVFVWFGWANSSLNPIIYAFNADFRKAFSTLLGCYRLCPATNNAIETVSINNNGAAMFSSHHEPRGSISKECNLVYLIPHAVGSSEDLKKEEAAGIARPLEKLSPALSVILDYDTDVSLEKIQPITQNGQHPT
Sequence of Methanococcus maripaludis chaperonin (MmCpn) (Q6LX38 1-543): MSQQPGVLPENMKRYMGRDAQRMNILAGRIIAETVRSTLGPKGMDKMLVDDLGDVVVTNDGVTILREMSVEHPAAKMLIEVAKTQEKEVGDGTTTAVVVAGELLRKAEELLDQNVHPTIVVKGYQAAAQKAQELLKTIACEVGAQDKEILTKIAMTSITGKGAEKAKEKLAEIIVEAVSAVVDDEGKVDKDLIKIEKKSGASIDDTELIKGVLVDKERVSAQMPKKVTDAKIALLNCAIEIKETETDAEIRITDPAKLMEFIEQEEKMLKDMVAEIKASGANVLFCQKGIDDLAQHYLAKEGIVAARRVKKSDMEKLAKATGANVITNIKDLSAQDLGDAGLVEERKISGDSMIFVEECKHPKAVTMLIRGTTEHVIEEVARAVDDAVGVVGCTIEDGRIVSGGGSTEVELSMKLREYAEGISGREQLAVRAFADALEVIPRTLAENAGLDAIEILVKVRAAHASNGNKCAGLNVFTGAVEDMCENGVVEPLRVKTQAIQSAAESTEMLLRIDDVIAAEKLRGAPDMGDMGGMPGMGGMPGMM
Sequence of ATPase family AAA domain-containing protein 5 (Homo sapiens) (Q96QE3 whole entry, looked up, the tested form may be a part): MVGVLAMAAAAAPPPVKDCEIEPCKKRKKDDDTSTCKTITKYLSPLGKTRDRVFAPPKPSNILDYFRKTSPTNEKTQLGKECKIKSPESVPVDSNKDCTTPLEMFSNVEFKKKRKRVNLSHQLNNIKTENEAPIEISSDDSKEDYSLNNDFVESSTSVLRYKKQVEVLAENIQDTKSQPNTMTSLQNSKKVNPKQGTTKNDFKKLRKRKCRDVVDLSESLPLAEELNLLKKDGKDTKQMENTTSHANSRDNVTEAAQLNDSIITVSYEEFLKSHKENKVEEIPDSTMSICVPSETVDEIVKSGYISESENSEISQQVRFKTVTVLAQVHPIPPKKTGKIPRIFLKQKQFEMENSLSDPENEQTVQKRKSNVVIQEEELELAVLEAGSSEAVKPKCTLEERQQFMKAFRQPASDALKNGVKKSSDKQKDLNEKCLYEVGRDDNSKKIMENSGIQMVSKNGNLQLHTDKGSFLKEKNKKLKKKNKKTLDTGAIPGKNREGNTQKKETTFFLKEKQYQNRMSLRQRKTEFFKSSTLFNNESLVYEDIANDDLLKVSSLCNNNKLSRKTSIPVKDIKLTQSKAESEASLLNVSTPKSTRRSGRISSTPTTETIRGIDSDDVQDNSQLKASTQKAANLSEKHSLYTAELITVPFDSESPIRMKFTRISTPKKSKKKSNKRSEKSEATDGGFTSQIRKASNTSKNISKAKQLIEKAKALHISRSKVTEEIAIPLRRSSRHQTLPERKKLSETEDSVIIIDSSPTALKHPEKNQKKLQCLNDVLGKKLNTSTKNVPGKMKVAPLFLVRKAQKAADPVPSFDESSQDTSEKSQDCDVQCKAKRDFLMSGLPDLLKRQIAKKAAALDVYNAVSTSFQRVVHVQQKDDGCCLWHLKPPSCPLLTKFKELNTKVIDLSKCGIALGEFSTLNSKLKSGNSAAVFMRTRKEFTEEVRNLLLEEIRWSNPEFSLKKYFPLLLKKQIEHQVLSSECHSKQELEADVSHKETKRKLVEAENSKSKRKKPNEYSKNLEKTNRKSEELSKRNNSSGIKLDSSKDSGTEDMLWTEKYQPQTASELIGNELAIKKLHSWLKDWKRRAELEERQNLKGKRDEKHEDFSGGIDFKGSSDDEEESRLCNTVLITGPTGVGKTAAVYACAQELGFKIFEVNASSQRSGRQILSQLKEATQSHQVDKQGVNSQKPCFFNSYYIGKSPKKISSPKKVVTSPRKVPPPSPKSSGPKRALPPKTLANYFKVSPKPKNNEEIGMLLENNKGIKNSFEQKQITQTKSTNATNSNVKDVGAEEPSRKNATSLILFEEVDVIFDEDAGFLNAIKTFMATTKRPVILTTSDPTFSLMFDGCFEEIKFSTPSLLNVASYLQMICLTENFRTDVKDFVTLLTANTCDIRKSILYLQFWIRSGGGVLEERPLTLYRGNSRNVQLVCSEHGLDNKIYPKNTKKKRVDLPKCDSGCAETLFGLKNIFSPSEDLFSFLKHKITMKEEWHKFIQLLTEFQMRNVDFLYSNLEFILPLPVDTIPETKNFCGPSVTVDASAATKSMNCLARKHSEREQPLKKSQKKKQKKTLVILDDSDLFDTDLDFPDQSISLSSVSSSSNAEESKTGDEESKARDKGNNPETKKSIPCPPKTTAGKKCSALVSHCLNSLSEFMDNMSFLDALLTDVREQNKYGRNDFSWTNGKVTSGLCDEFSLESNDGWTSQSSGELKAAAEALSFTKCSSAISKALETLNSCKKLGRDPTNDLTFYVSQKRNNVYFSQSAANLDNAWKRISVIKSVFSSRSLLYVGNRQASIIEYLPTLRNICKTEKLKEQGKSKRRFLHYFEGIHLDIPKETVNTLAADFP

Take `CC(C)NP(=O)(NC(C)C)OP(=O)(NC(C)C)NC(C)C`: the Potency entry in [1], in test [3], in test [4], in [5], in test [9] and in test [10] was “inactive” throughout. In addition, the Potency entry in test [11], in [12], in test [13] and in test [15] was “inactive” each time. The compound was classed as inactive in [2], in test [6], in [7], in [8] and in test [16]. Besides, in test [14], the activation was -2.75% (inactive). Further, the viability change in [15] was determined as 0.686%.

For `NC(C(=O)O)c1cc(=O)[nH]o1` (stereo unspecified), the Potency result in test [1], in test [3], in [4], in test [5], in test [9] and in [10] was “inactive” each time. The Potency result in [11], in [12] and in [13] was “inactive” throughout. Besides, the call in test [2], in test [6], in test [7], in test [8] and in test [16] was inactive. For the same compound, the activation in [14] was 0.688% (inactive).

Take `C=CCN1CC[C@]23c4c5ccc(O)c4O[C@H]2/C(=N/NC(=O)c2ccccc2)CC[C@@]3(O)[C@H]1C5`: the call in test [2], in test [6], in test [7] and in test [16] was inactive. In addition, the Potency entry in test [3], in [4], in test [5], in test [17], in test [9] and in [10] was “inactive” in each case. The Potency result in test [11], in test [12], in test [13] and in test [15] was “inactive” each time. Also, the activation in test [14] is 1.44% (inactive). Further, in test [15], the viability change was 7.77%.

Consider `CNC(=O)OCC[N+](C)(C)C`, for which the Potency entry in test [1], in [5] and in test [18] was “inactive” each time. Further, the outcome in [7] was inactive. The activation in test [14] was -0.438% (inactive).

`CCCN(CCC)[C@@H]1CCc2cccc(O)c2C1`: the outcome in [2], in test [6], in test [7] and in [16] was inactive. Further, the Potency entry in [3], in test [4], in [5], in [9], in [10] and in test [11] was “inactive” in each case. In addition, the Potency entry in [12], in [13] and in test [15] was “inactive” throughout. Further, the activation in test [14] was 0.5% (inactive). Moreover, in test [15], the viability change is -3.45%.

As for `CCCC[N+]1(C)C2CC(OC(=O)[C@H](CO)c3ccccc3)CC1C1OC12` (stereo partly specified), the call in [2], in test [6] and in test [16] was inactive. Further, the Potency result in [3], in test [4], in test [5], in test [17], in test [9] and in [10] was “inactive” each time. Further, the Potency result in [11], in test [12], in test [13] and in test [15] was “inactive” each time. The viability change in test [15] is -6.93%.

Consider `CO[C@H]1CC=C2CCN3CCC4=C(CC(=O)OC4)[C@]23C1`, for which the Potency result in [19], in [3], in [5], in [9], in [10] and in [11] was “inactive” in each case. The Potency result in [12], in [13] and in test [15] was “inactive” each time. Besides, the result in test [2], in [6], in [7] and in [16] was inactive. Besides, in [15], the viability change was -2.68%.

The values above are taken from PubChem BioAssay (NCATS).
